Measurements: PubChem BioAssay AID1460 (National Center for Advancing Translational Sciences (NCATS), 2008)
Where “and” joins values, the source holds several entries; their conditions need not be identical. Equal entries are not always repeated. The campaign covered roughly 270,000 compounds. About 5,800 (2.1%) were called active. Entries that show only a call come without a potency. About 16% were inconclusive and are not listed. Calls come from the whole dose curve; as a rule, active = well fitted inhibition curve with a large enough effect; inconclusive = small, poorly fitted or top-dose-only effect; inactive = flat fitted curve, though single readings scatter. For the sample, actives were picked, then their nearest neighbours and some compounds at random.

target: Microtubule-associated protein tau (Homo sapiens) (UniProt P10636); assay: qHTS for Inhibitors of Tau Fibril Formation, Thioflavin T Binding; conditions: recombinant tau K18 P301L (four-repeat tau fragment), heparin-induced fibrillization, ThT fluorescence; series mostly up to 57.4 µM; note: nearly all actives have a fitted effect of over 55% in size
Sequence (P10636 561-689 P618L limits assumed): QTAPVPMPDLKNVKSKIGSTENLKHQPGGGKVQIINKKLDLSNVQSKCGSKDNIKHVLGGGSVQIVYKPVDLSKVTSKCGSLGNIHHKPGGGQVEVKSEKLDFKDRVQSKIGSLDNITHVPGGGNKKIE
How it was run: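 Heparin-induced fibrillization of the P301L-mutant K18 repeat-domain fragment of human tau was followed by ThT binding in quantitative high-throughput format.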
Potency is the fitted concentration of half-maximal effect.

SMILES | Potency
O=C(NC(Nc1nc2ccc([N+](=O)[O-])cc2s1)(C(F)(F)F)C(F)(F)F)c1ccccc1 | inactive
CCOC(=O)c1cc(Sc2ccccc2N)cc(C(=O)OCC)n1 | inactive
CCc1cccc(CC)c1NC(=O)Cn1c(=O)c(-c2cc(C)ccc2NC(C)=O)nc2ccccc21 | inactive
COc1ccc(NC(=O)CSc2nc3ccccc3n2CC(=O)N2CCCCC2C)cc1 (stereo not drawn) | inactive
Cc1cc(C)c(C#N)c(SCC(=O)Nc2ccccc2)n1 | inactive
CCN1/C(=C\c2ccc3ccccc3[n+]2CC)Sc2cc(C)ccc21 | 15.8 µM (active)
Nc1c(-c2cccc(Cl)c2)cnn1-c1cccc([N+](=O)[O-])c1 | 12.6 µM (active)
c1ccc(-c2oc3ncnc(N4CCOCC4)c3c2-c2ccccc2)cc1 | inactive
CCc1nc(NCCO)c(C#N)c2c1CCCC2 | inactive
COc1ccc(NC(=O)c2cc3cc(C)ccc3n2C)cc1 | inactive
O=C(NCc1ccccc1Cl)C1CCN(c2ncnc3c2nc2n3CCCCC2)CC1 | inactive
Cc1cc(/C=N/Nc2ccc([N+](=O)[O-])cn2)c(C)n1-c1cccc(C(=O)O)c1 | 2.82 µM (active)
O=[N+]([O-])c1ccc(N2CCN(S(=O)(=O)c3ccc4ccccc4c3)CC2)cc1NCc1ccco1 | inactive
CCNC(=O)N1c2ccccc2Sc2ccccc21 | inactive
CCOC(=O)Cc1csc(NC(=O)CSc2ccc(Br)cc2)n1 | inactive
CCOC(=O)c1c(NC(=O)/C(C#N)=C/c2ccccc2)sc2c1CCC2 | inactive
COC(=O)c1scc(-c2ccccc2)c1S(=O)(=O)Nc1ccccc1 | inactive
CCCCNC(=O)CSc1nc2cc3c(cc2c(=O)n1CCCCCC(=O)NCc1ccc2c(c1)OCO2)OCO3 | inactive
Cc1ccc(-c2ccc(/C=C(\C#N)C(N)=S)o2)c([N+](=O)[O-])c1 | 3.98 µM (active)
CCOc1ccc(CNC(=O)c2cc(-c3ccc(Cl)s3)nc3ccccc23)cc1 | inactive
NNc1nc2c(Cl)cccc2s1 | 22.4 µM (active)
CCOC(=O)c1ccccc1NS(=O)(=O)c1ccc(OC)cc1 | inactive
Cc1nn(C)c(Oc2ccccc2)c1[N+](=O)[O-] | inactive
COc1ccc(N(C(=O)c2cccnc2)S(=O)(=O)c2ccc3c(c2)n(C)c(=O)n3C)cc1 | inactive
Cc1ccc2nc(CNC(=O)c3ccccc3)[nH]c2c1 | inactive

SMILES | Potency
COc1cc(NC(=O)CSc2nc3nc(C)c(Cc4ccc(C)cc4)c(C)n3n2)cc(OC)c1OC | inactive
COc1ccc(-c2nnc(SCC(=O)Nc3ccccc3C)o2)cc1OC | inactive
CNC(=S)N/N=C/c1ccc(N2CCOCC2)s1 | 17.8 µM (active)
COc1cc(C(CC(=O)NCCC(C)C)N2Cc3ccccc3C2=O)cc(OC)c1OC (stereo not drawn) | inactive
Cc1ccc(OCC(=O)OCc2cc(=O)n3nc(C4CC4)sc3n2)cc1C | inactive
O=C(NC(=S)Nc1ccc(S(=O)(=O)N2CCOCC2)cc1)c1ccccc1[N+](=O)[O-] | inactive
COc1ccc(C(=O)c2oc3ccccc3c2NC(=O)COc2cccc(C)c2)cc1 | inactive
Cc1cc(N/N=C/c2ccccc2F)c2ccccc2n1 | inactive
CCOC(=O)c1ccc(NC(=O)Cn2cc(S(=O)(=O)Cc3ccccc3F)c3ccccc32)cc1 | inactive
COc1ccc(/C=C2/SC(=O)N(CCCCCC(=O)Nc3ccccc3C(=O)O)C2=S)cc1 | 11.2 µM (active)
O=C(Nc1ccccc1Cl)c1ccc2nsnc2c1 | inactive
Cc1ccc(CNC(=O)Cn2c(=O)ccc3cc(S(=O)(=O)N4CCCC4)ccc32)cc1 | inactive
Cc1c(C=O)n(C)n(-c2ccccc2)c1=O | inactive
CCc1nnc(NC(=O)c2nc3nccc(C)n3n2)s1 | inactive
Cc1cccc(CC(=O)Nc2cccc(-c3cn4cccnc4n3)c2)c1 | inactive
O=C(O)/C=C/C(=O)NNc1ccc([N+](=O)[O-])cc1 | 15.8 µM (active)
CCOc1ccc(NC(=O)c2c(NCc3cccc(OC)c3OC)sc3c2CCC3)cc1 | inactive
COc1cccc2c1cc1c(=O)n(CC(=O)N3CCN(c4cccc(Cl)c4)CC3)nc(C)n12 | inactive
CCn1cc(C(=O)OCC(=O)Nc2cc(C)cc(C)c2)c(=O)c2ccc(C)nc21 | inactive
CCc1ccc(NC(=O)CCCc2nnc3n(CCCOC)c(=O)c4sccc4n23)cc1 | inactive
C#CCOc1ccc(C2CC(=O)Nc3c2c(C)nn3-c2nc(C)cc(C)n2)cc1 (stereo not drawn) | inactive
COCCN(CCOC)C(=S)Nc1ccccc1Cl | inactive
COCCNC(=O)Nc1ccc2nc(-c3ccco3)c(-c3ccco3)nc2c1 | 3.98 µM (active)
O=C(NCc1ccco1)C1CCCN(S(=O)(=O)c2ccccc2)C1 (stereo not drawn) | inactive
COc1ccc(C(=O)NN2C(=O)C3C(c4ccccc4)C=CC(c4ccccc4)C3C2=O)cc1 (stereo not drawn) | inactive

SMILES | Potency
Cc1ccc(N=Nc2c(C)[nH]n(-c3ccccc3)c2=O)cc1 | inactive
O=[N+]([O-])c1cccc(Nc2c3ccccc3nc3ccccc23)c1 | inactive
O=C(NC(=S)Nc1cccc2c(O)cccc12)c1cccc(Br)c1 | 12.6 µM (active)
CCN1C(=O)/C(=C\N2CCN(c3ccccc3)CC2)SC1=S | inactive
CCCCN1C(=O)/C(=C(/C#N)C(N)=O)c2ccccc21 | 20 µM (active)
CN(Cc1ccccc1)c1ccc(-c2nc(-c3ccccc3)no2)cc1[N+](=O)[O-] | inactive
COC(=O)Cc1[nH]n(-c2nc3ccccc3s2)c(=O)c1C(C)=Nc1ccc(OC)cc1 | inactive
CN(C)c1ccnc2sc(C(=O)c3ccccc3)c(N)c12 | inactive
CCN(CC)S(=O)(=O)c1ccc(C(=O)N=c2sc3cccc(OC)c3n2C)cc1 | inactive
CCOC(=O)c1ccc(N2C(=O)c3n[nH]c(-c4ccco4)c3C2c2ccc(O)cc2)cc1 (stereo not drawn) | inactive
COc1ccc(NS(=O)(=O)c2cc3c(cc2C)N(C(C)=O)CCO3)cc1 | inactive
O=c1[nH]n2c(=O)c3c([nH]c2c1N=Nc1ccccc1)CCC3 | 3.16 µM (active)
COc1ccccc1N1CCN(C(=O)C2CCN(S(=O)(=O)c3c(C)noc3/C=C/c3ccc(C)cc3)CC2)CC1 | inactive
O=C(NCCc1c[nH]c2ccccc12)C(=O)NCC1CCCO1 (stereo not drawn) | inactive
COc1ccc(-c2nc3sc(CCNS(=O)(=O)c4ccc(F)c(C)c4)c(C)n3n2)cc1 | inactive
N#Cc1c2c(c(-c3ccccc3)[nH]c1=O)CCCC2 | inactive
Cc1[nH]n(-c2ccc(Cl)cc2)c(=O)c1/C=N/n1c(C)nc2ccccc2c1=O | inactive
CSc1ccc(C2C(C(=O)Nc3ccccc3)=C(C)Nc3nc4ccccc4n32)cc1 (stereo not drawn) | inactive
COCCNC(=S)Nc1cc(S(=O)(=O)N2CCOCC2)ccc1N1CCCCC1 | 35.5 µM (active)
COc1cc(COCC(O)CN2CCN(Cc3ccc4c(c3)OCO4)CC2)cc(OC)c1OC (stereo not drawn) | inactive
COc1cc(CN(C(=O)c2ccccc2Br)c2ccccn2)cc(OC)c1OC | inactive
Cc1cccc(C)c1Nc1c(-c2ccccc2O)nc2ncccn12 | inactive
COc1ccc(NC(=O)CCNS(=O)(=O)c2ccc3c(c2)CCCC(=O)N3)cc1Cl | inactive
Cc1nn(C(C)C(=O)Nc2ccc(C(C)C)cc2)c(=O)c2c1sc1ccccc12 (stereo not drawn) | inactive
Oc1ccc(/C=N/NC2=NCCCCC2)c(O)c1 | inactive

SMILES | Potency
Cc1ccc(Cn2c(=O)n(Cc3nc(-c4ccccc4)no3)c(=O)c3cc4c(cc32)OCO4)cc1 | inactive
O=[N+]([O-])c1cccc(C2=NCCS2)c1 | inactive
CC(=O)Oc1c2c(c3c(c1CC=C(C)C)O[C@@]14C(=CC5CC1C(C)(C)OC4(C/C=C(\C)C(=O)O)C5=O)C3=O)OC(C)(CCC=C(C)C)C=C2 (stereo partly drawn) | 31.6 µM (active)
CCC(=O)N1c2ccccc2CC1C(=O)N1CCN(c2cccc(OC)c2)CC1 (stereo not drawn) | inactive
COc1ccc(N2CCN(C(=O)CSc3ncnc4c3cnn4-c3ccc(OC)cc3)CC2)cc1 | inactive
CCOC(=O)c1c(NC(=S)NC(=O)c2ccco2)sc2c1CCCC2 | inactive
CCCCOc1ccc(CN2C(=O)C(=O)c3cc(Br)cc(C)c32)cc1OC | 28.2 µM (active)
O=C(NCc1ccc(Cl)cc1)c1ccc2c(c1)nnn2C1CCCC1 | inactive
O=C(Cn1c[n+](CC(=O)c2ccc([N+](=O)[O-])cc2)cn1)c1ccc([N+](=O)[O-])cc1 | 12.6 µM (active) and 20 µM (active)
CCOc1ccccc1/C=c1\sc2nc(-c3ccco3)nn2c1=O | 22.4 µM (active)
CN=C1C=C/C(=N/N=c2\ccn(O)cc2C)C=C1C | 6.31 µM (active)
COc1ccc(-c2cc(C(=O)NCc3cc(OC)c(OC)c(OC)c3)[nH]n2)cc1 | inactive
CSc1ncc(C(=O)NCc2ccccc2Cl)c(C(F)(F)F)n1 | inactive
Cc1ccc(S(=O)(=O)Nc2nc3ccccc3s2)cc1[N+](=O)[O-] | inactive
Cc1ccc(-c2nc3cccc(C)n3c2Nc2ccc3c(c2)OCCO3)cc1 | inactive
Cc1oc2c(c1C(=O)N1CCOCC1)C(=O)c1ccccc1C2=O | inactive
O=C(Nc1nc(-c2ccc(-c3ccccc3)cc2)cs1)c1cnccn1 | inactive
CCN(CC)c1ccc(NC(=O)CN2CCN(CC(=O)Nc3ccc(Cl)cc3)CC2)cc1 | inactive
COc1ccc(S(=O)(=O)c2cn(C)c3cc(N4CCCCC4)c(F)cc3c2=O)cc1 | inactive
Cc1ccc(-c2cn3c(n2)sc2cc(C(=O)NCCCc4ccccc4)ccc23)cc1 | inactive
COC(=O)c1scc(-c2ccc(C)cc2)c1S(=O)(=O)Nc1cc(Cl)c(OC)cc1OC | inactive
COc1ccc(S(=O)(=O)NCc2cccn2Cc2cccc(C)c2)cc1 | inactive
O=C(COc1ccccc1F)Nc1ccc(C(=O)OCc2cc(=O)n3nc(C4CC4)sc3n2)cc1 | inactive
